Test results as given in PubChem BioAssay (NCI).
Compounds without any hit were thinned out: in the full panel of roughly 83,000, 20% have a hit.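 Negative percent growth values reflect cell death: -40 means 40% of the cells present at the start died, and -100 means all died.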 Unmarked numbers belong to inactive results. Activity calls are given as the source filed them. The calls were made as follows: active = growth percent below 10; inactive = the rest.

Columns and labels:
Test in all cases: NCI-60 one-dose screen, 48 h (100 = growth as untreated, 0 = no growth, -100 = all killed)
Details in all cases: 10 µM unless noted
DU-145 prostate = tested on: DU-145 prostate
K-562 leukemia = tested on: K-562 leukemia
MALME-3M melanoma = tested on: MALME-3M melanoma
MDA-MB-231 breast = tested on: MDA-MB-231 breast
RXF 393 renal = tested on: RXF 393 renal
SF-268 CNS = tested on: SF-268 CNS
SF-539 CNS = tested on: SF-539 CNS
UACC-257 melanoma = tested on: UACC-257 melanoma
M14 melanoma = tested on: M14 melanoma
HCT-15 colon = tested on: HCT-15 colon
HT29 colon = tested on: HT29 colon
SNB-75 CNS = tested on: SNB-75 CNS
SNB-19 CNS = tested on: SNB-19 CNS
U251 CNS = tested on: U251 CNS
PC-3 prostate = tested on: PC-3 prostate
SK-MEL-5 melanoma = tested on: SK-MEL-5 melanoma
UACC-62 melanoma = tested on: UACC-62 melanoma
LOX IMVI melanoma = tested on: LOX IMVI melanoma
SK-MEL-28 melanoma = tested on: SK-MEL-28 melanoma
SF-295 CNS = tested on: SF-295 CNS

Structure (SMILES) | growth (DU-145 prostate) | growth (K-562 leukemia) | growth (MALME-3M melanoma) | growth (MDA-MB-231 breast) | growth (RXF 393 renal) | growth (SF-268 CNS) | growth (SF-539 CNS) | growth (UACC-257 melanoma) | growth (M14 melanoma) | growth (HCT-15 colon) | growth (HT29 colon) | growth (SNB-75 CNS) | growth (SNB-19 CNS) | growth (U251 CNS) | growth (PC-3 prostate) | growth (SK-MEL-5 melanoma) | growth (UACC-62 melanoma) | growth (LOX IMVI melanoma) | growth (SK-MEL-28 melanoma) | growth (SF-295 CNS)
FC(F)(F)c1ccc(-c2cnc(-c3nn[nH]n3)nc2NC2CCCCCC2)cc1 | 64% [50 µM] | 20% [50 µM] | 69.5% [50 µM] | 64.1% [50 µM] | 88.7% [50 µM] | 47.8% [50 µM] | 64% [50 µM] | 81.6% [50 µM] | 53.2% [50 µM] | 38.7% [50 µM] | 66.8% [50 µM] | 93.7% [50 µM] | 41.3% [50 µM] | 33.8% [50 µM] | 28.5% [50 µM] | 71% [50 µM] | 41.6% [50 µM] | 41.6% [50 µM] | 74.1% [50 µM] | 
CC(C)CNc1nc(N=[N+]=[N-])nc(NCC(C)C)n1 | 80.1% [100 µM] | 33.5% [100 µM] | 72.7% [100 µM] | 48.5% [100 µM] | 70.8% [100 µM] | 63.3% [100 µM] |  | 62.7% [100 µM] | 57.7% [100 µM] | 54% [100 µM] | 60.4% [100 µM] | 37.3% [100 µM] | 54.8% [100 µM] | 61.9% [100 µM] | 23.3% [100 µM] | 54.6% [100 µM] | 59.1% [100 µM] | 72.6% [100 µM] | 76.9% [100 µM] | 36.5% [100 µM]
COc1ccc(-n2cnc3cc(C(=O)N4CCCCC4)ccc32)cc1 | 111% | 99.4% | 97% | 96.4% |  | 105% | 98.1% | 101% | 101% | 104% | 102% | 86.6% | 94.3% | 96.6% | 94.6% | 102% | 101% | 97.9% | 99.1% | 97.9%
O=C(/C=C(\Nc1ccccc1)c1ccccc1)c1cn(-c2ccc([N+](=O)[O-])cc2)nn1 | 125% | 73.8% | 103% | 103% |  | 98.3% | 94.9% | 42.4% | 97.6% | 84.7% | 96.9% | 91.8% | 97.6% | 87.5% | 80.1% | 97.1% | 84.9% | 88.5% | 83.7% | 73.3%
COC(=O)[C@H](CCCCNC(=O)OCc1ccccc1)NC(=O)[C@@H](NC(=O)Nc1cc(C(F)(F)F)cc(C(F)(F)F)c1)C(C)C | -82.2% [100 µM] (active) | -18.9% [100 µM] (active) | -61.4% [100 µM] (active) | -87.8% [100 µM] (active) | -90.8% [100 µM] (active) | -85% [100 µM] (active) |  | -78.5% [100 µM] (active) | -75.6% [100 µM] (active) | 13.4% [100 µM] | -60.8% [100 µM] (active) | -88.7% [100 µM] (active) | 28% [100 µM] | -88% [100 µM] (active) | -83.9% [100 µM] (active) | -43.4% [100 µM] (active) | -83.6% [100 µM] (active) | -83.3% [100 µM] (active) | -86.3% [100 µM] (active) | -65.5% [100 µM] (active)
Nc1nc2c(nnn2Cc2ccc(Cl)c(Cl)c2)c(=O)[nH]1 | 116% | 83.3% | 107% | 94.5% | 107% | 96.6% | 98.3% | 98.9% | 103% | 98.7% | 100% | 90.5% | 95.1% | 96.6% | 79.3% | 107% | 73.9% | 93.9% | 111% | 
COC(=O)C1CCN(S(=O)(=O)c2ccc(-c3ccccc3)cc2)CC1 | 110% | 103% | 122% | 115% |  | 102% | 101% | 62.7% | 107% | 110% | 109% | 87.8% | 98.5% | 111% | 90.3% | 107% | 98.2% | 107% | 105% | 195%
CC1Cc2ccccc2N1C(=O)c1ccc(C(=O)c2ccccc2)cc1 (stereo not drawn) | 79.7% | 85.6% | 73% | 91.3% |  | 92.1% | 96.3% | 30.1% | 83.5% | 86% | 89.4% | 94.3% | 90.5% | 63.5% | 97% | 74.2% | 73.6% | 83% | 99.5% | 84%
COc1ccc([N+](=O)[O-])c(S(=O)(=O)c2ccc(Cl)cc2)n1 | 93.2% | 7.72% (active) | 11.8% | 68.1% |  | 92.4% | 82.8% | 94.9% | 60.5% | 27.2% | 73.7% | 78% | 92% | 95.6% | 92.3% | 91.6% | 89.1% | 10.7% | 82% | 95.3%
FC(F)(F)c1cc(-c2nnc3n2N=C(N2CCCC2)CS3)cc(C(F)(F)F)c1 | 86.8% | 70.7% | 83.4% | 59.6% |  | 74.9% | 30% | 93.2% | 100% | 96.9% | 86.2% | 29.6% | 65.4% | 37.6% | 84.2% |  | 69.1% | 84.3% | 101% | 45.9%
CCCn1c(N)c(C(=O)CNc2ccc(I)cc2)c(=O)[nH]c1=O | 57.3% | 43.5% | 80.7% | 67.5% |  | 46.1% | 57.5% | 72.1% | 56.2% | 22.7% | 41.7% | 81.8% | 88.7% | 28.8% | 60.9% | 60.2% | 37.1% | 18.7% | 51.7% | 54.2%
CCOC(=O)N1CCC(N=C2CSc3nnc(-c4cc(C(F)(F)F)cc(C(F)(F)F)c4)n3N2)CC1 | 64.6% | 28.3% | 68.4% | 34.4% |  | 50.2% | 18.3% | 48.6% | 27.5% | 25.2% | -3.65% (active) |  | 58.2% | 22.6% | 2.55% (active) | -67.5% (active) | 32.6% | 16.5% | 44.5% | 33.4%
O=c1sc2ncnc3ncn1c32 | 33.6% | 15.2% | 73.6% | 43.7% |  | 82% | 45.8% | 88.1% | 14.5% | 78% | 56.2% | 46.1% | 97.4% | 87.4% | 75.8% | 89.3% | 56.8% | 12.7% | 99.6% | 38.4%
COc1ccc(N2CCN(CC(=O)N3CCN(c4nnc(-c5ccc(Cl)cc5)c(-c5ccc(Cl)cc5)n4)CC3)CC2)cc1 | 70.6% | 22.3% | 81.7% | 84.1% |  | 69.8% | 30.7% |  | 59.8% | 45% | 40.9% | 76.3% | 76% | 52.3% | 22.5% | 38% | 66.6% | 49.6% | 71.5% | 53.9%
